Data on 66 sequences can be found in the supplement of paper PMC11417369.

The full ranking holds about 25,000 sequences; the median of “ln(normalized median fluorescence intensity)” is about 7.1, and the highest 2% start at about 10. This excerpt belongs to a sample that is enriched for the highest values.

The assay relates to PfSIP2 AP2 domain 1 (GST-tagged). Briefly: gcPBM binding intensity (ln(normalized median fluorescence intensity)); higher = stronger DNA binding. The method, boiled down:
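Alexa488 anti-GST antibody, scanned at 488 nm, detected GST-tagged P. falciparum DNA-binding domains that had been expressed in E. coli and incubated for 1 h on an Agilent 4 × 180k array. The array carried primer-extended double-stranded 36-bp intergenic genomic probes and negative controls. Binding intensity is the highest Masliner-normalised natural-log median intensity across replicate spots of either orientation of each probe.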
In the case of “TTTTTTTTTTTTTTTGCATGTTGAAAATAAAATTAT [TGCATGCA_site86]”, the “gcPBM binding intensity (ln)” value came out at 6.92.

“GCACCCTGTATGAATGCACACATTCATAGAATTGCT [CACACA_site5475]”: the “gcPBM binding intensity (ln)” value was determined as 8.46.

Regarding “GAAATAATTTCATATACACACATATACATACATACA [CACACA_site1358]”, the “gcPBM binding intensity (ln)” value amounted to 7.5.

Turning to “CAAATATATATTTATTGTACATATTGTTTATATGGT [XGTACX_site5246]”, the “gcPBM binding intensity (ln)” value was determined as 7.14.

Regarding “TTTTTATGGACTATGGTGCATTATATATAAATGAAA [GTGCAC_site9557]”, the “gcPBM binding intensity (ln)” value was 10.6.

As for ATAATTTCATAATACGTGCACATAATATATAAAAAA, the “gcPBM binding intensity (ln)” value was 10.5.

On to “GCATGTATAATGGTAGTGCATATAATAATATAATAA [GTGCAC_site9548]”, for which the “gcPBM binding intensity (ln)” value is 9.06.

For the sequence “TATATATGGGTAACCTTTTTTTTTTTTTTTCGAACA [CACACA_negctrl_site1303]”, the “gcPBM binding intensity (ln)” value came to 6.8.

In the case of “ATTAGTTTACACATATGTACATATATTACAACAAAA [XGTACX_site275]”, the “gcPBM binding intensity (ln)” value was 7.34.

Consider “AAATAACAAAAGAAGGTGCTCATAAAAATTCATACA [GTGCAC_site9864]”, for which the “gcPBM binding intensity (ln)” value was 8.23.

As to TTCATATTCGATAAAGTGCATTAATTTTATTTATCA, the “gcPBM binding intensity (ln)” value was found to be 8.36.

“AGTGATACTAATTTTTGTACGCATAAAAGAATATTC [XGTACX_site6055]”: the “gcPBM binding intensity (ln)” value amounted to 6.97.

As for ATATACACCTGAGAGGTGCATATATATAAAATTTAC, the “gcPBM binding intensity (ln)” value came out at 11.2.

Consider “ATCATATTTATGTTGGTGCATTATGCATGGATTTTA [GTGCAC_site9795]”, for which the “gcPBM binding intensity (ln)” value was 9.92.

For the sequence “ATATAAATTTTTTATGAACACACAAATACAGACACT [CACACA_site8848]”, the “gcPBM binding intensity (ln)” value stood at 7.37.

In the case of TATGGGTTTATATAGGTGCAATATATGTATATATAA, the “gcPBM binding intensity (ln)” value came out at 10.2.

As to “TATGTAATAAATAGTACACACACACCGATATATATA [CACACA_site8389]”, the “gcPBM binding intensity (ln)” value came to 7.46.

As for “GTTTAACTGTTTTATACACACAATGTATACAATAAA [CACACA_site2959]”, the “gcPBM binding intensity (ln)” value came out at 7.02.

Take “GAAAATAAAATAAATGCATGTAAATTTAATGTAATG [TGCATGCA_site996]”: the “gcPBM binding intensity (ln)” value worked out at 6.87.

As to “GGAAAATTATCAATAGCATGCAAAATGTGAATATTA [TGCATGCA_site901]”, the “gcPBM binding intensity (ln)” value is 6.83.

For the sequence ACATATAATAAAATAGTGCATTGTTAGTTTTATATA, the “gcPBM binding intensity (ln)” value was found to be 9.85.

Regarding “TCTTTTTTAAATAAAAGTACAAAAAAAAATAAAAAA [XGTACX_site2670]”, the “gcPBM binding intensity (ln)” value was 6.93.

For the sequence “TTTAATTTATATTTTGTGCACATCTTATTATATATA [GTGCAC_site9630]”, the “gcPBM binding intensity (ln)” value worked out at 9.58.

On to “ATACTATTATATATATGTACATATATATGATGCTCT [XGTACX_site1771]”, for which the “gcPBM binding intensity (ln)” value was determined as 7.22.

As for CATGAATATTTTAATGTGCACATTTATCATTATATG, the “gcPBM binding intensity (ln)” value turned out to be 8.69.

Regarding TACAGTTCAATGAAGGTGCAATTAATATATAAAATA, the “gcPBM binding intensity (ln)” value turned out to be 10.2.

For “AAATAAGAAAATCATAGTACATAGGAATAGAAGAAC [XGTACX_site3135]”, the “gcPBM binding intensity (ln)” value turned out to be 7.59.

For the sequence “AAAGAACAAATAAAACATAAAATAATATATATAGAT [CACACA_negctrl_site1764]”, the “gcPBM binding intensity (ln)” value was found to be 7.02.

Turning to “AGGTAGAAAAAAGACACACACATTATGTATATATAT [CACACA_site377]”, the “gcPBM binding intensity (ln)” value came to 7.6.

Take “TATGCACCCAGACACACACACACAACTAAAAAATAA [CACACA_site2567]”: the “gcPBM binding intensity (ln)” value came to 10.7.

For the sequence “AAAAAAAAAAAAGAAAAATATATATATAAATAAATA [GTGCAC_negctrl_site569]”, the “gcPBM binding intensity (ln)” value came to 6.98.

In the case of “TTCTTTGTAGTATATTAACACACAACTGTTTATAAT [CACACA_site9305]”, the “gcPBM binding intensity (ln)” value is 7.27.

Consider CAATATATTATATGGGTGCAAACCACATATAAATAA, for which the “gcPBM binding intensity (ln)” value came to 10.9.

With “GTATGAAAAAAAATATGTACACATATATATTTGGTA [XGTACX_site6309]”, the “gcPBM binding intensity (ln)” value is 7.07.

As for “ATATAATATGGTATTACACACTGTTAAAAGTATGGC [CACACA_site5190]”, the “gcPBM binding intensity (ln)” value was found to be 7.03.

Regarding “ATATATATATATGTATGTATATATATATGTTTGATT [XGTACX_negctrl_site62]”, the “gcPBM binding intensity (ln)” value came to 9.56.

Turning to “TATAAAAATGTGCACACACACACATATTTATATTTA [CACACA_site6826]”, the “gcPBM binding intensity (ln)” value is 8.97.

As for “ACATATCGGGTGCATTAACACACATTTATTTGAATA [CACACA_site8736]”, the “gcPBM binding intensity (ln)” value was 11.6.

As for “CCATATTTAATAAAATGTACTCATTCTTTTATTTTA [XGTACX_site7802]”, the “gcPBM binding intensity (ln)” value is 7.11.

Turning to “TTTTCTAAATAAATAGTGCATTTATTATATATACAT [GTGCAC_site9766]”, the “gcPBM binding intensity (ln)” value is 9.15.

Take “TTTTTTTTTATAAATACACACGTACGGGTGCATAAC [CACACA_site8444]”: the “gcPBM binding intensity (ln)” value was 11.3.

Consider “TACATAAACTTTATAACACACACTTATATATATATA [CACACA_site1106]”, for which the “gcPBM binding intensity (ln)” value turned out to be 9.34.

Consider “TATGTATAAATATATGCACACATATATATATTTATA [CACACA_site9150]”, for which the “gcPBM binding intensity (ln)” value was found to be 7.18.

“GTAGGCATTAAAAAATGTACAAAATATTATGAATTG [XGTACX_site1615]”: the “gcPBM binding intensity (ln)” value was determined as 6.85.

With “TTATGGTGCATGAAATCACACATTGATATATATGCT [CACACA_site5352]”, the “gcPBM binding intensity (ln)” value amounted to 11.3.

As for “TACGTTATGTTGAATAGTACAATTTGGTGAACAGGT [XGTACX_site1729]”, the “gcPBM binding intensity (ln)” value was 7.51.

For the sequence “AAGATAAATTATTATAAATCAATTGTGCCAACAATA [CACACA_negctrl_site144]”, the “gcPBM binding intensity (ln)” value came to 6.69.

As for “CGGCTATTTCTATATACATGCATTTAAAAAAAAAAT [TGCATGCA_site354]”, the “gcPBM binding intensity (ln)” value is 7.27.

For “GGAGCACCCAGACACACACACACATATATATATATA [CACACA_site336]”, the “gcPBM binding intensity (ln)” value worked out at 9.19.

In the case of “ATTTGTTCATTTGGTTGTACATAATTTATTTTTATA [XGTACX_site785]”, the “gcPBM binding intensity (ln)” value was 7.26.

Regarding “GTATTATTTTATGATGCATGTGTATTTCATATATGC [TGCATGCA_site660]”, the “gcPBM binding intensity (ln)” value was 6.98.

Consider “AAATACTGATTTGGTTGTACATGTGCACTATATAAC [XGTACX_site3795]”, for which the “gcPBM binding intensity (ln)” value worked out at 11.4.

As to “TCTTTCAATATTAATGCATGTTAATAATAAATTTTA [TGCATGCA_site448]”, the “gcPBM binding intensity (ln)” value came to 6.89.

As to “CCGTATATTTTATATAGTACTCATCATATATTTTTA [XGTACX_site5560]”, the “gcPBM binding intensity (ln)” value was determined as 6.96.

Take “AATATATCCTATTCGAACAAAAATACATGCACATAT [CACACA_negctrl_site1058]”: the “gcPBM binding intensity (ln)” value is 9.28.

On to “AAAATTAACGAGTGCACACATATTTAGATAAAATAC [CACACA_site2936]”, for which the “gcPBM binding intensity (ln)” value was found to be 11.2.

Consider CTTATTTTGTTATAAGTGCATTTTTTAAAATTTCTT, for which the “gcPBM binding intensity (ln)” value came out at 9.64.

Turning to “TTTTATTTTCGATGATGTACATTAAATTATACAGTA [XGTACX_site6053]”, the “gcPBM binding intensity (ln)” value stood at 7.01.

For the sequence “AATTTGAAATATGTGGTGCAGTTATATAATATGTTT [GTGCAC_site9885]”, the “gcPBM binding intensity (ln)” value was 10.3.

“ATATAAATTTAATACACACCCAAAAAAAAAAAAAAA [CACACA_site3750]”: the “gcPBM binding intensity (ln)” value is 6.89.

Turning to “TATATTTGAAATATATGTACTTATAATACAGTTTAA [XGTACX_site8039]”, the “gcPBM binding intensity (ln)” value was 6.94.

As for “TGCATTTTACTTGTTACACACATATAAAATTAACCA [CACACA_site7387]”, the “gcPBM binding intensity (ln)” value was 7.11.

As for “ATACATATAGGATGCACACATAATTCAAATACAATA [CACACA_site651]”, the “gcPBM binding intensity (ln)” value stood at 7.73.

Turning to “AAGGAAAAGTAAAGAAGTACTGTACCGCCAAAAAAA [XGTACX_site2607]”, the “gcPBM binding intensity (ln)” value was 6.98.

For the sequence CATAACATAAAATAGGTGCACAAAAATTGTAATTGA, the “gcPBM binding intensity (ln)” value was found to be 11.2.

Turning to “AGAAAGGTGGTATTAAAAGAATAACCTATGAATAAA [GTGCAC_negctrl_site325]”, the “gcPBM binding intensity (ln)” value worked out at 6.79.
